Bioassay records (PubChem)
Most compounds without a hit are left out; they make up all but 3.5% or so of the library.
mHTT-CaM PPI inh: mutant huntingtin-calmodulin interaction inhibitors – biochemical, AlphaScreen, primary screen; P42858; AlphaScreen His-mHTT/GST-CaM binding, luminescence; inhibition, % at 15 µM; hit rate 3.6% among 190,000; AID 1671202, 2021;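 further: 0% = both proteins with DMSO and 100% = one protein alone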
Pf apPOL block: Pf-apPOL inhibitors, biochemical, fluorescence; Recombinant Pf-apPOL, molecular beacon fluorescence, 1.5 h; inhibition, % at 10 µM; hit rate 0.25% among 210,000; AID 1794808, 2022
* = called active by the depositor. No stated cut-off is given here; in the data, active means inhibition above about 50%; inactive means the rest.

How did CC(NC(=O)c1cc2cc(Br)ccc2oc1=O)c1ccccc1 (stereo unspecified) do in these assays?
mHTT-CaM PPI inh: 5; Pf apPOL block: -1

How did CCCC1N=C(c2cccc(OC)c2)CC(c2ccccc2O)N1 (stereo unspecified) do in these assays?
mHTT-CaM PPI inh: 45; Pf apPOL block: -5

Results for COc1ccc(C(=O)Nc2nnc(C3CC(=O)N(c4ccccc4)C3)o2)cc1 (stereo unspecified) ?
mHTT-CaM PPI inh: 7; Pf apPOL block: -3

How did CCOC(=O)/C=C1\CN(Cc2ccccc2)S(=O)(=O)c2ccc(C(F)(F)F)cc21 do in these assays?
mHTT-CaM PPI inh: 20; Pf apPOL block: 34

What do the screens show for `CCCCN(C)C(=O)CCC1CCN(c2cc(NCCC)ncn2)CC1`?
mHTT-CaM PPI inh: 9; Pf apPOL block: 0

Results for COc1ccc(-c2csc(Nc3cccc(C(=O)O)c3)n2)cc1 ?
mHTT-CaM PPI inh: 19; Pf apPOL block: 1

Results for Cc1ccc(C)c(NC(=O)Cc2nc(-c3ccccc3)n[nH]2)c1 ?
mHTT-CaM PPI inh: -10; Pf apPOL block: -3

How did CCCC1N=C(c2ccc(Cl)cc2)CC(c2cccc(OC)c2O)N1 (stereo unspecified) do in these assays?
mHTT-CaM PPI inh: 52*; Pf apPOL block: -4

What do the screens show for `CCOc1ccc(C2C(=O)c3ccccc3C2=O)cc1`?
mHTT-CaM PPI inh: -4; Pf apPOL block: -1

What do the screens show for `CC1C(=O)N(Cc2cn(Cc3ccco3)nn2)CCS(=O)(=O)N1Cc1ccc(-c2ccc(F)cc2Cl)cc1` (stereo unspecified)?
mHTT-CaM PPI inh: 81*; Pf apPOL block: 4

Results for COc1ccc(C(=O)N2CCCCC2CCN2CCN(C)CC2)cc1 (stereo unspecified) ?
mHTT-CaM PPI inh: -2; Pf apPOL block: -2

What do the screens show for `CCN(CC)c1ccc(NS(=O)(=O)c2cccc3nsnc23)c(C)c1`?
mHTT-CaM PPI inh: 54*; Pf apPOL block: -4

Results for CCc1nnc(-c2cccn2CC(=O)Nc2cccc(Cl)c2)o1 ?
mHTT-CaM PPI inh: 9; Pf apPOL block: -2

What do the screens show for `Cc1ccc(C2=NC3(CCN(C)CC3)NC(c3cc(Br)ccc3O)C2)cc1` (stereo unspecified)?
mHTT-CaM PPI inh: 26; Pf apPOL block: -3

What do the screens show for `Cc1cccc(NC(=O)C2CC(=O)OC23CCOC(C)(C)C3)c1` (stereo unspecified)?
mHTT-CaM PPI inh: -2; Pf apPOL block: 5

What do the screens show for `Cc1cccc(C2=NN(c3ccccc3)[C@@H](C(=O)N3CCOC3=O)[C@@H]2c2ccc([N+](=O)[O-])cc2)c1`?
mHTT-CaM PPI inh: 54*; Pf apPOL block: -4

Results for CCOc1nccnc1N1CCC(N(C)C(=O)c2ccnn2C)C1 (stereo unspecified) ?
mHTT-CaM PPI inh: -2; Pf apPOL block: -3

Results for Cc1nc(-c2cnccn2)[nH]c(=O)c1C ?
mHTT-CaM PPI inh: 71*; Pf apPOL block: -12

What do the screens show for `CCCCNC(=O)C1CCCN(S(=O)(=O)N2CC(C)CC(C)C2)C1` (stereo unspecified)?
mHTT-CaM PPI inh: -1; Pf apPOL block: -9

How did CC(C)c1ccc(-n2ccnc(NC(=O)Nc3ccccc3)c2=O)cc1 do in these assays?
mHTT-CaM PPI inh: 0; Pf apPOL block: 0

Results for Cc1ccc(NC(=O)c2c(-c3ccccc3Cl)noc2C)c([N+](=O)[O-])c1 ?
mHTT-CaM PPI inh: 47; Pf apPOL block: 1

How did COc1cc(OC)cc(C(=O)n2nnc3ccccc32)c1 do in these assays?
mHTT-CaM PPI inh: 1; Pf apPOL block: -2

Results for Cc1ccccc1N1CCN(C(=O)c2ccc3c(c2)CC(=O)N3C)CC1 ?
mHTT-CaM PPI inh: 31; Pf apPOL block: 1

Results for CCN(C)c1nc(-c2cccc(F)c2F)c2c(N)n(-c3cccc(F)c3)nc2n1 ?
mHTT-CaM PPI inh: 35; Pf apPOL block: -2

Results for COCC(=O)Nc1ccc(Nc2ccc(-n3cccn3)nn2)cc1 ?
mHTT-CaM PPI inh: 99*; Pf apPOL block: -2

Results for FC(F)(F)c1cc(CN[C@H]2CCC23CCC(c2ccccc2)CC3)ccc1Cl (stereo partly specified) ?
mHTT-CaM PPI inh: -44; Pf apPOL block: -7

How did C=C[C@@H]1c2ccccc2N(S(=O)(=O)c2ccc(C)cc2)[C@H](c2ccc(C(F)(F)F)cc2)C1(C#N)C#N do in these assays?
mHTT-CaM PPI inh: 1; Pf apPOL block: -1

What do the screens show for `c1ccc(-c2n[nH]c(C3CCCN3Cc3ccccn3)n2)cc1` (stereo unspecified)?
mHTT-CaM PPI inh: 100*; Pf apPOL block: -30

How did COc1cc(Cl)cc(/C=C2\C(=O)NN(c3ccc(C)c(C)c3)C2=O)c1O do in these assays?
mHTT-CaM PPI inh: 14; Pf apPOL block: -6

Results for Cc1ccccc1NC(=O)C1CCC(CNS(=O)(=O)c2cccs2)CC1 (stereo unspecified) ?
mHTT-CaM PPI inh: -2; Pf apPOL block: -1

Results for COc1ccc2oc(=Nc3ccc(C(=O)O)cc3)c(C(=O)Nc3ccc(F)c(Cl)c3)cc2c1 ?
mHTT-CaM PPI inh: 9; Pf apPOL block: -1

How did O=C(Nc1cccn2c(C3CCC3)nnc12)C1CCCO1 (stereo unspecified) do in these assays?
mHTT-CaM PPI inh: -1; Pf apPOL block: -2

What do the screens show for `CCS(=O)(=O)N1N=C(c2ccccc2)CC1c1cc2cc(OC)c(OC)cc2nc1Cl` (stereo unspecified)?
mHTT-CaM PPI inh: 21; Pf apPOL block: 2

How did CC(C)CC(=O)NC(c1ccccc1)c1ccc2cccnc2c1O (stereo unspecified) do in these assays?
mHTT-CaM PPI inh: 100*; Pf apPOL block: 10

Results for COc1ccc(NC(=O)c2cc3c(n2C)CCN(Cc2ccc(C)cc2)C3)cc1OC ?
mHTT-CaM PPI inh: 50*; Pf apPOL block: -2

How did CCCCN(C)C(=O)CCC1CCCN(C(=O)Nc2ccc(Cl)cc2)C1 (stereo unspecified) do in these assays?
mHTT-CaM PPI inh: 12; Pf apPOL block: -1

What do the screens show for `CN(C)c1ccc(/C=C/c2cc(/C=C/c3ccc(N(C)C)cc3)[n+]3nn(C)nc3n2)cc1`?
mHTT-CaM PPI inh: 100*; Pf apPOL block: 0

How did CC(C)C[C@@H](COc1ccccc1)N1CCN(CCc2ccccc2)CCC1=O do in these assays?
mHTT-CaM PPI inh: 84*; Pf apPOL block: -10

What do the screens show for `Cc1ccc(O)c(NS(=O)(=O)c2ccc([N+](=O)[O-])cc2)c1`?
mHTT-CaM PPI inh: 9; Pf apPOL block: -6

Results for CCCn1cc(C2=CCN(C(=O)NCc3ccccc3)CC2)c2cccnc21 ?
mHTT-CaM PPI inh: 32; Pf apPOL block: -6

How did CN(C)c1ccc(NC(=O)CN2CCC(c3nc(-c4ccccc4Cl)no3)CC2)cc1 do in these assays?
mHTT-CaM PPI inh: 66*; Pf apPOL block: -2

Results for COc1ccc(-c2ccc(N(C)C)cc2)cc1[C@H]1[C@@H]2C=CCC[C@@]2(C)C(=O)N1Cc1ccccc1 ?
mHTT-CaM PPI inh: 73*; Pf apPOL block: -2

Results for Cc1cccc(C(=O)NC(Nc2ccc([N+](=O)[O-])cc2)C(Cl)(Cl)Cl)c1 (stereo unspecified) ?
mHTT-CaM PPI inh: 38; Pf apPOL block: -1

How did COc1ccc(C(Nc2cc(C)ccn2)c2ccc3cccnc3c2O)cc1OC (stereo unspecified) do in these assays?
mHTT-CaM PPI inh: 100*; Pf apPOL block: 3

Results for CCCN(C)Cc1nc2nc(C)cc(N3CCCCCC3)n2n1 ?
mHTT-CaM PPI inh: 19; Pf apPOL block: -7

What do the screens show for `COc1ccc(NC(=O)C2CC(c3cc(OC)c(OC)c(OC)c3)=NO2)cc1OC` (stereo unspecified)?
mHTT-CaM PPI inh: 46; Pf apPOL block: -5

Results for COc1ccc(Oc2c(C)oc3c(CN4CCCCC4)c(O)ccc3c2=O)cc1 ?
mHTT-CaM PPI inh: -1; Pf apPOL block: 2

Results for O=[N+]([O-])c1cc2c(cc1C=Nc1ccccc1)OCO2 ?
mHTT-CaM PPI inh: 78*; Pf apPOL block: -1
